These results are taken from PubChem BioAssay (NCI).

Where “and” joins values, the source holds several entries; their conditions need not be identical. Equal entries are not always repeated. About 83,000 compounds went through this panel and 20% of them were active in at least one assay; those are over-represented in the sample as a whole.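 Each cell line was grown in a 96-well plate and treated with one concentration of compound for 48 hours. Values below 10 were considered active.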 Calls of active or inactive are those of the source.

What all share (experiment): NCI-60 one-dose screen, 48 h (100 = growth as untreated, 0 = no growth, -100 = all killed)
Settings in all cases: 10 µM unless noted

Assay [1] concerns T-47D breast.
Assay [2] concerns BT-549 breast.
In assay [3] the test system is MDA-MB-435 melanoma.
Assay [4] relates to SW-620 colon.
The test system of assay [5] is MCF7 breast.
Assay [6] concerns HCT-116 colon.
In assay [7] the test system is KM12 colon.

For the compound `O=C(Cn1cc(CN2CCN(c3ccnc4cc(Cl)ccc34)CC2)nn1)Nc1cccc([N+](=O)[O-])c1`, the growth in assay [1] was 75% (inactive); in assay [2], 85.6% (inactive); in assay [3], 98.7% (inactive); in assay [4], 95% (inactive); in assay [5], 89.1% (inactive); in assay [6] it was 101% (inactive). In addition, in assay [7], the growth is 85.4% (inactive).
On to `C=C(C)[C@@H]1CC[C@]2(C(=O)N3CCN(C)CC3)CC[C@]3(C)[C@H](CC[C@@H]4[C@@]5(C)CC(CCCNC(C)=O)(CCCNC(C)=O)[C@H](OC(C)=O)C(C)(C)[C@@H]5CC[C@]43C)[C@@H]12`, for which the growth in assay [1] is 89.9% (inactive); in assay [2] it was 104% (inactive); in assay [3], 94.4% (inactive); in assay [4], 99.2% (inactive); in assay [5], 89.1% (inactive); in assay [6], 90.7% (inactive). Further, the growth in assay [7] was 107% (inactive).
For the compound `COc1ccc(Oc2nc(Nc3ccc(N4CCOCC4)cc3)ncc2NC(=O)c2cc(OC)cc(OC)c2)cc1`, the growth is 93.6% (inactive) in assay [1]; 90.1% (inactive) in assay [2]; 40.4% (inactive) in assay [3]; 71.4% (inactive) in assay [4]; 76.9% (inactive) in assay [5]; 87.9% (inactive) in assay [6]. Moreover, the growth in assay [7] is 79.3% (inactive).
As for `CCNC(=S)n1nc(SC)c(C(=O)OCC)c1N`, the growth in assay [1] is 86.4% (inactive); in assay [2], 95.3% (inactive); in assay [3] it was 104% (inactive); in assay [4] it was 102% (inactive); in assay [5], 92% (inactive); in assay [6], 96.1% (inactive). For the same compound, the growth in assay [7] is 97.5% (inactive).
With `COc1cc(CO)cc2cc3ccccc3nc12`, the growth was 101% (inactive) in assay [1]; 102% (inactive) in assay [2]; 104% (inactive) in assay [3]; 102% (inactive) in assay [4]; 79.9% (inactive) in assay [5]; 98.5% (inactive) in assay [6]. Also, in assay [7], the growth was 102% (inactive).
`C/C=C(\C)C(=O)N[C@H]1CC[C@]2(C)C3CC[C@@]4(C)C(CC[C@@H]4C(C)N(C)C)C3CCC2[C@H]1OC(C)=O` (stereo partly drawn): the growth is -43.5% (active) in assay [1]; -11% (active) in assay [2]; -56.8% (active) in assay [3]; -93% (active) in assay [4]; -27% (active) in assay [5]; -83.3% (active) in assay [6]. Besides, in assay [7], the growth is -48.1% (active).
Regarding `CCN1C(=S)N(CC)C2C1NC(=S)N2/N=C/C=C/c1ccccc1` (stereo not drawn), the growth in assay [1] is 36.9% (inactive); in assay [2], 47.5% (inactive); in assay [3] it was -39% (active); in assay [4], 28% (inactive); in assay [5], 17.8% (inactive); in assay [6], 22.8% (inactive). In addition, the growth in assay [7] is 22% (inactive).
With `C#CCOc1cccc(Nc2ncc3ncn(C4CCN(C(=O)CCl)C4)c3n2)c1` (stereo not drawn), the growth in assay [1] is -10.5% [6.25 µM] (active); in assay [2], 29.3% [6.25 µM] (inactive); in assay [3] it was 35.2% [6.25 µM] (inactive); in assay [4] it was -41.4% [6.25 µM] (active); in assay [5], 8.03% [6.25 µM] (active); in assay [6], 0.194% [6.25 µM] (active). In assay [7], the growth is 87.5% [6.25 µM] (inactive).
As for `O=C(CN1C(=O)S/C(=C\C(Cl)=C\c2ccccc2)C1=O)NCCCn1ccnc1`, the growth in assay [1] was 21.3% (inactive); in assay [2], 43.8% (inactive); in assay [3] it was 20.2% (inactive); in assay [4], 3.27% (active); in assay [5] it was 15% (inactive); in assay [6], -57.2% (active). The growth in assay [7] is 33.9% (inactive).
As to `COc1ccc(-c2cc(=O)c3c(O)cc(O)cc3o2)cc1`, the growth in assay [1] is 101% (inactive) and 100% (inactive); in assay [2], 109% (inactive); in assay [3], 96.3% (inactive) and 96.5% (inactive); in assay [4] it was 106% (inactive) and 105% (inactive); in assay [5], 117% (inactive) and 106% (inactive); in assay [6], 103% (inactive) and 94.5% (inactive). Further, the growth in assay [7] was 91% (inactive) and 93.1% (inactive).
For the compound `CCCCC(NC(=O)CN1C(=O)/C(=C/C(C)=C/c2ccccc2)SC1=S)C(=O)O` (stereo not drawn), the growth in assay [1] was 105% (inactive); in assay [2], 112% (inactive); in assay [3], 104% (inactive); in assay [4], 94.6% (inactive); in assay [5], 93.3% (inactive); in assay [6], 98.5% (inactive). Further, the growth in assay [7] is 102% (inactive).
As to `COc1ccc(C/C(C)=C(/c2ccc(OCCN3CCCCCC3)cc2)c2ccc(OC(=O)c3ccccc3)cc2)cc1`, the growth is 71.9% (inactive) in assay [1]; 106% (inactive) in assay [2]; 104% (inactive) in assay [3]; 98.4% (inactive) in assay [4]; 60.5% (inactive) in assay [5]; 93.3% (inactive) in assay [6]. Moreover, the growth in assay [7] was 120% (inactive).
Regarding `O=C(CN1C(=O)S/C(=C\C(Cl)=C\c2ccccc2)C1=O)NC1C=CS(=O)(=O)C1` (stereo not drawn), the growth in assay [1] is 4.56% (active); in assay [2], 2.33% (active); in assay [3], -31.4% (active); in assay [4] it was -36.4% (active); in assay [5], 11.1% (inactive); in assay [6] it was -62.3% (active). In addition, the growth in assay [7] was 16.4% (inactive).
On to `N#Cc1cc(-c2ccnc(Nc3ccc(NC(=O)CCl)cc3)n2)ccc1N1CCCC1`, for which the growth is -68.2% (active) in assay [1]; -65% (active) in assay [2]; -47.6% (active) in assay [3]; -36.9% (active) in assay [4]; -19.1% (active) in assay [5]; -37.2% (active) in assay [6]. Moreover, the growth in assay [7] is -11.6% (active).
In the case of `Nc1ccccc1SC(CC(=O)c1ccccc1)c1ccc([N+](=O)[O-])cc1` (stereo not drawn), the growth in assay [1] is 93.5% (inactive) and 78.4% (inactive); in assay [2], 83.6% (inactive) and 86.4% (inactive); in assay [3] it was 101% (inactive) and 87.2% (inactive); in assay [4], 51.9% (inactive) and 45.8% (inactive); in assay [5], 33% (inactive) and 21.6% (inactive); in assay [6], -87.1% (active) and -80.5% (active). The growth in assay [7] is 79.1% (inactive) and 31.5% (inactive).
As to `O=C(NNC(=S)Nc1ccccc1)c1ccncc1`, the growth in assay [1] was 109% (inactive); in assay [2], 88.1% (inactive); in assay [3], 112% (inactive); in assay [4], 113% (inactive); in assay [5], 94.2% (inactive); in assay [6] it was 104% (inactive). Moreover, the growth in assay [7] is 107% (inactive).
Turning to `CC[C@H](C)[C@H](NC(=O)[C@H](CCCCN)NC(=O)[C@H](CCCCN)NC(=O)[C@@H](NC(=O)[C@@H](NC(=O)[C@@H](N)Cc1cnc[nH]1)[C@@H](C)CC)[C@@H](C)CC)C(=O)N[C@@H](CCCNC(=N)N)C(=O)N[C@H](C(=O)N[C@@H](Cc1c[nH]c2ccccc12)C(=O)N[C@@H](Cc1ccc(O)cc1)C(=O)N[C@@H](CCCNC(=N)N)C(=O)N[C@@H](CCCCN)C(=O)N[C@@H](C)C(=O)N[C@@H](Cc1c[nH]c2ccccc12)C(=O)N[C@@H](Cc1cnc[nH]1)C(=O)N[C@H](C(=O)N[C@@H](CC(C)C)C(=O)NCC(=O)N[C@@H](CCCCN)C(=O)N[C@H](C(N)=O)C(C)C)C(C)C)[C@@H](C)O`, the growth in assay [1] was -56.4% (active); in assay [2], 41.9% (inactive); in assay [3], 23.6% (inactive); in assay [4], 44.2% (inactive); in assay [5], -67.9% (active); in assay [6], 45.1% (inactive). In addition, the growth in assay [7] was -11.7% (active).
On to `Cc1ccc(Cc2cnc(NC(=O)c3cc(C)oc3C)s2)cc1`, for which the growth in assay [1] was 58.3% (inactive); in assay [2] it was 74% (inactive); in assay [3], 4.22% (active); in assay [4], 51.6% (inactive); in assay [5], 32% (inactive); in assay [6], 72.4% (inactive). Moreover, the growth in assay [7] was 38.4% (inactive).
For the compound `O=c1c2c([nH]c3ccccc13)CCCC2`, the growth in assay [1] was 105% (inactive) and 55.5% (inactive); in assay [2], 106% (inactive) and 59% (inactive); in assay [3], 103% (inactive) and -56.9% (active); in assay [4] it was 92.6% (inactive) and 16.1% (inactive); in assay [5] it was 88.7% (inactive) and 17.7% (inactive); in assay [6], 95.6% (inactive) and 23.5% (inactive). In addition, in assay [7], the growth is 99.2% (inactive) and 19.7% (inactive).
